Records with an inconclusive call do not appear. The source made the active and inactive calls. Calls come from the whole dose curve; as a rule, active = well fitted curve in the direction sought with a large enough effect; inconclusive = small, poorly fitted or top-dose-only effect, or another doubt; inactive = no such curve, though single readings can be large; an effect the other way counts as inactive or inconclusive.
What was measured:
[1] = NS1 protein of Zika virus - qHTS assay to identify small molecule inhibitors in human HEK 293 cells (AID 1347053); note: series mostly up to about 46 µM; nearly all actives have a fitted effect of over 55% in size
Outline: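 Following 20 h seeding, HEK 293 cells took compound, then 1 h later ZIKV MR766 (MOI = 0.5). Incubation ran 24 h at 37 C before TR-FRET detection of NS1; a drop in signal indicates inhibition.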

[2] = qHTS of pediatric cancer cell lines to identify multiple opportunities for drug repurposing: Primary screen for TC32 cells (AID 1347089); note: nearly all actives have a fitted effect of over 60% in size
Outline: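 qHTS, TC32, 48 h drug treatment, CellTiter-Glo luminescence as a proxy for metabolically active cells; primary top concentration 46 µM (MIPE 11-pt, NPC 8-pt); confirmatory 11-pt.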

[3] = qHTS of pediatric cancer cell lines to identify multiple opportunities for drug repurposing: Primary screen for DAOY cells (AID 1347090); note: series mostly up to about 46 µM; nearly all actives have a fitted effect of over 55% in size
Outline: (§1)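 Viability measured as metabolically active cells via CellTiter-Glo luminescence following 48 hours of compound exposure, 11-point dilutions in confirmatory testing. 500-1,000 cells/well plated 5 hours before dosing; controls were DMSO and 2.3 µM bortezomib.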

[4] = qHTS of pediatric cancer cell lines to identify multiple opportunities for drug repurposing: Primary screen for A673 cells (AID 1347092); note: nearly all actives have a fitted effect of over 45% in size
Outline: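 Luminescence from CellTiter-Glo, taken after 15 min at room temperature, served as the proxy for metabolically active cells following 48 h treatment. Both potency and efficacy were taken from curves fitted to the titration data.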

[5] = qHTS of pediatric cancer cell lines to identify multiple opportunities for drug repurposing: Primary screen for SK-N-MC cells (AID 1347093); note: series mostly up to about 46 µM
Outline: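 Metabolically active cells were quantified by ATP-dependent luminescence (CellTiter-Glo, 15 min at room temperature) following 48 h treatment. Cells had been plated at 500-1,000 per well and settled for 5 h beforehand.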

[6] = qHTS of pediatric cancer cell lines to identify multiple opportunities for drug repurposing: Primary screen for BT-37 cells (AID 1347094); note: series mostly up to about 57 µM
Outline: (§2)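 Cells seeded at 500-1,000 cells/well in growth media, rested 5 hours at 37 degrees C, 5% CO2, then dosed; MIPE compounds at 11-point (from 0.78 nM) and NPC at 8-point (from 0.59 nM) final concentrations. Viability by CellTiter-Glo luminescence after 48 hours.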

[7] = qHTS of pediatric cancer cell lines to identify multiple opportunities for drug repurposing: Primary screen for U-2 OS cells (AID 1347096); note: nearly all actives have a fitted effect of over 50% in size
Outline: (§3)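 Viability after 48 h compound treatment at 37C, 500-1,000 cells/well, read as ATP luminescence with CellTiter-Glo. Primary screens used 11-point (MIPE, 0.78 nM-46 µM) or 8-point (NPC, 0.59 nM-46 µM) final concentrations; follow-up screens used 11-point dilutions.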

[8] = qHTS of pediatric cancer cell lines to identify multiple opportunities for drug repurposing: Primary screen for Saos-2 cells (AID 1347097); note: nearly all actives have a fitted effect of over 40% in size
Outline: as §2

[9] = qHTS of pediatric cancer cell lines to identify multiple opportunities for drug repurposing: Primary screen for NB1643 cells (AID 1347099); note: nearly all actives have a fitted effect of over 50% in size
Outline: as §2

[10] = qHTS of pediatric cancer cell lines to identify multiple opportunities for drug repurposing: Primary screen for LAN-5 cells (AID 1347100)
Outline: as §3

[11] = qHTS of pediatric cancer cell lines to identify multiple opportunities for drug repurposing: Primary screen for BT-12 cells (AID 1347101); note: nearly all actives have a fitted effect of over 25% in size
Outline: (§4)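 Cells (500-1,000/well) rested 5 h, then received compounds for 48 h; metabolically active cells were measured by CellTiter-Glo luminescence. Final concentrations spanned up to 46 µM (MIPE, 11-point) or 0.59 nM-46 µM (NPC, 8-point) in primary screens, 11-point in follow-ups.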

[12] = qHTS of pediatric cancer cell lines to identify multiple opportunities for drug repurposing: Primary screen for Rh18 cells (AID 1347102); note: nearly all actives have a fitted effect of over 65% in size
Outline: as §3

[13] = qHTS of pediatric cancer cell lines to identify multiple opportunities for drug repurposing: Primary screen for OHS-50 cells (AID 1347103); note: nearly all actives have a fitted effect of over 40% in size
Outline: as §4

[14] = qHTS of pediatric cancer cell lines to identify multiple opportunities for drug repurposing: Primary screen for RD cells (AID 1347104); note: nearly all actives have a fitted effect of over 55% in size
Outline: as §2

[15] = qHTS of pediatric cancer cell lines to identify multiple opportunities for drug repurposing: Primary screen for MG 63 (6-TG R) cells (AID 1347105); note: nearly all actives have a fitted effect of over 50% in size
Outline: as §2

[16] = qHTS of pediatric cancer cell lines to identify multiple opportunities for drug repurposing: Primary screen for control Hh wild type fibroblast cells (AID 1347106);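 note: series mostly up to about 46 µM; a drop in luminescence marks cytotoxicity and a rise apparent proliferation; nearly all actives have a fitted effect of over 55% in size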
Outline: as §3

[17] = qHTS of pediatric cancer cell lines to identify multiple opportunities for drug repurposing: Primary screen for Rh30 cells (AID 1347107); note: series mostly up to about 46 µM; nearly all actives have a fitted effect of over 75% in size
Outline: as §3

[18] = qHTS of pediatric cancer cell lines to identify multiple opportunities for drug repurposing: Primary screen for SJ-GBM2 cells (AID 1347091)
Outline: as §1

[19] = qHTS of pediatric cancer cell lines to identify multiple opportunities for drug repurposing: Primary screen for NB-EBc1 cells (AID 1347095)
Outline: as §2

[20] = qHTS of pediatric cancer cell lines to identify multiple opportunities for drug repurposing: Primary screen for SK-N-SH cells (AID 1347098);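 note: DMSO served as neutral control and bortezomib at 2.3 µM as positive control; nearly all actives have a fitted effect of over 65% in size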
Outline: as §4

Measured: Potency

Cc1cc(-n2nc3ccc(Cl)cc3n2)c(O)c(C(C)(C)C)c1
inactive: [1] | [2] | [3] | [4] | [5] | [6] | [7] | [8] | [9] | [10] | [11] | [12] | [13] | [14] | [15] | [16] | [17]

CCCNC(C)C(=O)Nc1c(C)csc1C(=O)OC (stereo unspecified)
inactive: [1] | [3] | [18] | [4] | [5] | [6] | [19] | [7] | [8] | [20] | [9] | [10] | [11] | [12] | [13] | [14] | [16] | [17]

Cc1ncc(CO)c(CN)c1O
inactive: [1] | [2] | [3] | [4] | [5] | [6] | [19] | [7] | [8] | [20] | [9] | [10] | [11] | [12] | [13] | [14] | [16] | [17]

CCCOC(=O)c1ccc(N)cc1
inactive: [1] | [2] | [3] | [4] | [5] | [6] | [19] | [7] | [8] | [20] | [9] | [10] | [11] | [12] | [13] | [14] | [15] | [16] | [17]

CC(=O)OCC(=O)[C@@]1(O)CC[C@H]2[C@@H]3CCC4=CC(=O)C=C[C@]4(C)[C@@]3(F)[C@@H](O)C[C@@]21C
inactive: [1] | [2] | [3] | [4] | [5] | [6] | [19] | [7] | [8] | [20] | [9] | [10] | [13] | [14] | [15] | [16] | [17]

Cn1c(=O)c2c(ncn2CCO)n(C)c1=O
inactive: [1] | [2] | [3] | [4] | [6] | [19] | [7] | [8] | [20] | [9] | [10] | [11] | [12] | [13] | [14] | [15] | [16] | [17]

FC(F)(F)C(Cl)Br (stereo unspecified)
inactive: [1] | [2] | [3] | [4] | [5] | [6] | [19] | [7] | [20] | [10] | [12] | [13] | [14] | [15] | [16] | [17]

CC1(c2ccccc2)OC(C(=O)O)=CC1=O (stereo unspecified)
inactive: [1] | [2] | [3] | [4] | [5] | [6] | [19] | [7] | [8] | [20] | [10] | [11] | [12] | [13] | [14] | [15] | [16] | [17]

O=S1(=O)OC(c2ccc(O)cc2)(c2ccc(O)cc2)c2ccccc21
inactive: [1] | [3] | [18] | [4] | [5] | [6] | [19] | [7] | [8] | [20] | [9] | [10] | [11] | [12] | [13] | [14] | [16] | [17]

CC(=O)N(CC(O)CN(C(C)=O)c1c(I)c(C(=O)NCC(O)CO)c(I)c(C(=O)NCC(O)CO)c1I)c1c(I)c(C(=O)NCC(O)CO)c(I)c(C(=O)NCC(O)CO)c1I (stereo unspecified)
inactive: [1] | [3] | [18] | [4] | [5] | [6] | [19] | [7] | [8] | [20] | [10] | [11] | [12] | [13] | [14] | [15] | [16] | [17]

Cc1ccccc1N=Nc1ccc(N=Nc2c(O)ccc3ccccc23)c(C)c1
inactive: [1] | [3] | [18] | [4] | [5] | [6] | [19] | [7] | [8] | [20] | [9] | [10] | [12] | [13] | [14] | [16] | [17]

CCN(CC)CCc1nc(-c2ccccc2)no1
inactive: [1] | [3] | [4] | [5] | [19] | [7] | [8] | [20] | [9] | [10] | [11] | [12] | [13] | [14] | [16] | [17]

CC(=O)N[C@@H](Cc1ccc(O)cc1)C(=O)O
inactive: [1] | [3] | [4] | [5] | [6] | [19] | [7] | [20] | [9] | [10] | [11] | [13] | [14] | [15] | [16] | [17]

COc1ccc(C(=O)NCc2ccc(OCCN(C)C)cc2)cc1OC
inactive: [1] | [3] | [4] | [5] | [6] | [19] | [7] | [8] | [10] | [11] | [13] | [14] | [15] | [16] | [17]

Source: PubChem BioAssay (NCATS)
